Each structure is given as a SMILES string. Among all 340,000 compounds or so, about 210 (0.062%) were called active. This is one part of a sample in which actives are shown more often than they occur. Values without a mark were called inactive. No stated cut-off is given here; in the data, active means inhibition above about 30% (passing the limit was not always enough); inconclusive means no clear call, values can overlap the other calls.

The test system of the assay is PvdQ acylase [Pseudomonas aeruginosa LESB58]. Nature of the assay: P. aeruginosa PvdQ acylase inhibitors, primary screen, biochemical, fluorescence, plate reader and imaging, single point (AID 488965).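 Further: 0% = vehicle neutral wells and 100% = reference inhibitor wells.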 The note with it: purified PvdQ acylase, at 10 µM, active compounds read high.
As usually defined, the inhibition is the drop in the measured response relative to a control, in per cent. As to `COc1ccc(N(CC(=O)NC2CCCCCCC2)S(=O)(=O)c2c(C)nn(C)c2C)cc1`, the inhibition is -11.2%.

Turning to `O=C(NCc1cccnc1)c1cnc2ccccc2n1`, the inhibition is -7.28%.

`CCOC(=O)C(NC(=O)CC(C)C)(Nc1sc2c(c1C(N)=O)CCCC2)C(F)(F)F` (centres undefined): the inhibition was -4.91%.

For `CN(C)c1nnnn1-c1ccc(Cl)cc1`, the inhibition is -0.634%.

On to `O=C(CN1CCSCC1)N/N=C/c1ccc(F)cc1F`, for which the inhibition is -7.29%.

Turning to `CCCCCCNS(=O)(=O)c1ccccc1Br`, the inhibition is -11.4%.

As for `Cc1cccc(N2CCN(C(=O)c3cccc(N4C(=O)C5C6C=CC(C6)C5C4=O)c3)CC2)c1C` (centres undefined), the inhibition is -11.5%.

For the molecule `C/C=N/N(c1ccccc1)c1ccccc1`, the inhibition was -15.2%.

Take `CCOc1ccc(/C=C(/NC(=O)c2ccccc2)C(=O)NCCC(=O)O)cc1`: the inhibition was 3.82%.

For `COc1ccccc1C1=CC(=O)C[C@H](c2ccc(F)cc2)C1`, the inhibition was 2.08%.

As for `Cc1csc(NC(=O)Nc2ccccc2[N+](=O)[O-])n1`, the inhibition was -8.58%.

As to `COc1ccc(N2C(=O)CC(Sc3n[nH]c(-c4ccc(C)cc4)n3)C2=O)cc1` (centres undefined), the inhibition was -16%.

With `CSC1=N/C(=C\C=C\c2cccs2)C(=O)S1`, the inhibition is 93.4% (active).

In the case of `Cc1nnc(SC(C)C(=O)Nc2ccc(S(=O)(=O)NC3CCCCC3)cc2)s1` (centres undefined), the inhibition was 7.56%.

On to `CCCCN1CC(COc2ccccc2)Oc2cccc(F)c2S1(=O)=O` (centres undefined), for which the inhibition was -16%.

As to `COc1ccc(CCNC(=O)COc2cc(C)cc3oc(=O)c(C)c(C)c23)cc1OC`, the inhibition is -16.2%.

Take `COc1ccc(OC)c(NC(=O)COC(=O)Cc2ccsc2)c1`: the inhibition was 7.79%.

Regarding `COc1ccccc1N1CCN(C(=O)CCS(=O)(=O)c2ccc3c(c2)NC(=O)C(C)S3)CC1` (centres undefined), the inhibition was -17.3%.

For `Cc1c(C(=O)NCCN2CCOCC2)sc2nc(-c3ccc(F)cc3)cn12`, the inhibition was -12.4%.

As to `COc1ccc(N(C)C(=O)C2CCN(S(=O)(=O)c3cccc4nsnc34)CC2)cc1`, the inhibition is -10.1%.

For the molecule `CCn1c(SCC(=O)Nc2ccc(OC)c(OC)c2)nnc1-c1c[nH]c2ccccc12`, the inhibition was -5.34%.

As for `Cc1ccc(NC(=O)CC2C(=O)N(Cc3ccccc3)C(=S)N2NC(=O)c2cccc(F)c2)c(C)c1` (centres undefined), the inhibition was 5.2%.

On to `COc1ccc(Cl)cc1C(=O)OCC(=O)NCc1cccs1`, for which the inhibition was -17.2%.

Regarding `NS(=O)(=O)c1ccc(CCNC(=O)CN2C(=O)c3ccccc3S2(=O)=O)cc1`, the inhibition is 0.254%.

Consider `c1cc(-n2cnnn2)ccc1NC1=NCCC1`, for which the inhibition is -15.4%.

With `CN1C(C(=O)NCC2CC2)CC2Cn3c(nc4ccccc43)C21` (centres undefined), the inhibition was -7.73%.

With `O=c1cc(Cl)c2ccccc2n1-c1ccccc1`, the inhibition was -10.1%.

With `O=C1C=C(c2cccc(Cl)c2)C[C@@H](c2ccc(F)cc2)C1`, the inhibition was 37.3% (active).

On to `CCCCNC(=O)C1(c2ccc(OC)cc2)CCOCC1`, for which the inhibition is -4.05%.

Regarding `O=C(Nc1ccc(Cl)cc1)c1cccc(OC(=S)N2CCOCC2)c1`, the inhibition is -4.62%.

As to `CC1Cc2ccccc2N1S(=O)(=O)c1ccc(Cl)nc1` (centres undefined), the inhibition is 24.3%.

With `O=C(CCCOc1ccccc1)NCc1ccco1`, the inhibition is -2.34%.

With `COc1ccc(S(=O)(=O)N(C)C[C@H]2Oc3ccc(NS(=O)(=O)c4cccs4)cc3CC(=O)N([C@H](C)CO)C[C@H]2C)cc1`, the inhibition is 3.49%.

With `Cc1cc(NC(=O)c2ccccc2C)no1`, the inhibition was 11.3%.

For the molecule `COC(=O)C[n+]1cccc2ccccc21`, the inhibition is -19.7%.

For the molecule `COc1ccc(-c2nnc(-c3ccc4ccccc4c3)o2)cc1`, the inhibition is -12.7%.

With `Cc1c(C(=O)NC(=S)NCc2cccnc2)oc2ccccc12`, the inhibition is -8.97%.

As for `O=C(Nc1ccccc1C(=O)N1CCOCC1)c1ccc(CSc2ccccc2)cc1`, the inhibition is -11.3%.

Consider `C=CCc1cccc2cc(C(=O)OCC)c(=O)oc12`, for which the inhibition is 13.8%.

With `COc1ccc(NC(=O)C2CCC(CNC(=O)[C@@H]3Cc4ccccc4CN3)CC2)cc1` (some centres undefined), the inhibition was -2.14%.

As to `Cc1nnc(SCC(=O)N(C(C)C)C(C)C)nc1C`, the inhibition is -17%.

In the case of `Cc1ccc(S(=O)(=O)NCCSC(C)(C)C)cc1`, the inhibition was 6.35%.

As for `O=C(/C=C/c1ccc(Cl)c([N+](=O)[O-])c1)c1ccc(O)cc1`, the inhibition is 42% (active).

In the case of `COc1ccc(Cn2c(-c3ccc(Cl)cc3)c[n+]3ccccc23)cc1`, the inhibition was -9.83%.

For the molecule `Cc1cc(C)cc(NC(=O)N(C)Cc2ccccc2)c1`, the inhibition was -16%.

Turning to `O=C(NCCc1ccccc1)C1CCC(Cn2c(=O)c3ccccc3n(Cc3cccnc3)c2=O)CC1` (centres undefined), the inhibition was -13.5%.

For the molecule `CC1(C)Cc2cccc(OCC(=O)N3CCN(c4ccc([N+](=O)[O-])cc4)CC3)c2O1`, the inhibition was 3.43%.

Take `Cc1ccc(NC(=O)c2nc[nH]c2C(=O)N2CCCCC2)c(C(=O)c2ccccc2)c1`: the inhibition is 6.08%.

For the molecule `CCCC1CC(C)(C(=O)Cn2[nH]c(=O)ccc2=O)OC1=O` (centres undefined), the inhibition was -24.8%.

As to `O=C(NCCOc1ccccc1F)Nc1ccc(Br)cc1`, the inhibition was -15.7%.

For the molecule `O=C(CCCN1C(=O)CSc2ncccc21)N1CCN(c2cccc(C(F)(F)F)c2)CC1`, the inhibition was -3.29%.

For the molecule `CCCCNC1(C#N)CCN(Cc2ccccc2)CC1`, the inhibition was -10.8%.

For `COc1ccc(N(CC(=O)NCC2CCCO2)C(=O)CCC(=O)Nc2nccs2)c(OC)c1` (centres undefined), the inhibition was 0.881%.

For the molecule `C#CCOCCOCCOCCNc1nc(N2CCN(C(=O)[C@H](CO)n3cc([C@@H](N)C(C)C)nn3)CC2)nc(N2CCN(C(=O)[C@H](CCC(=O)O)n3cc([C@@H](N)[C@H](C)CC)nn3)CC2)n1`, the inhibition was -4.25%.

Take `CCOc1cccc(OCCCOc2cccc3cccnc23)c1`: the inhibition is -17.7%.

For `CCCC(=O)N1CCN(c2nnc(-c3ccc(C)cc3)c3ccccc23)CC1`, the inhibition is -23.6%.

With `O=C1C=C(c2cccc(Cl)c2O)C[C@@H](c2ccc(F)cc2)C1`, the inhibition was -5.55%.

With `O=C(COC(=O)/C=C/c1cccs1)NC1CCCCC1`, the inhibition is -1.95%.

In the case of `CCc1ccc(NC(=O)CN2CCC(C(=O)c3ccc(OC)cc3)CC2)cc1`, the inhibition is -11.8%.

As for `CCOC(=O)N1CCC(=NNC(N)=O)CC1`, the inhibition is 5.61%.

Regarding `Cc1ccc(CN2CC(C(=O)N3CCN(S(=O)(=O)c4ccccc4)CC3)CC2=O)cc1` (centres undefined), the inhibition was -11.4%.

On to `CCc1ccc(CNC(=O)C2CCN(c3nnc(C)c4c(C)n(-c5ccc(C)cc5)nc34)CC2)cc1`, for which the inhibition is -8.9%.

For the molecule `CC1CCN(c2ccc([N+](=O)[O-])cc2C(N)=O)CC1`, the inhibition was -4.82%.

Consider `N#Cc1cc([N+](=O)[O-])ccc1Oc1cccc(/C=N/NC(=O)c2ccc(Cl)cc2)c1`, for which the inhibition was 65.3% (active).

For `O=C1CC(C(=O)O)NC(=S)N1` (centres undefined), the inhibition was -11%.

Consider `Cc1cc(C)cc(OCC(=O)NNC(=O)c2cc3ccccc3oc2=O)c1`, for which the inhibition is -2.78%.

Consider `CCN(CC)c1ccc(NC(=O)c2ccc(Cl)nc2)cc1`, for which the inhibition is -15.1%.

Take `CC(C)(CSc1nncn1/N=C/c1ccco1)NS(=O)(=O)c1ccc(Cl)cc1`: the inhibition was -10%.

`CN1C(C(=O)NCc2ccco2)CC2Cn3c(nc4ccccc43)C21` (centres undefined): the inhibition is -1.69%.

`C[C@@]12C(=O)N(c3cccc(Br)c3)C(=O)N1[C@H](c1ccc(Cl)cc1)[C@@H]1C(=O)N(C3CCCCC3)C(=O)[C@@H]12`: the inhibition was -10.3%.

As to `COc1cccc(NC(=O)c2ccccc2N(Cc2ccccc2)S(C)(=O)=O)c1`, the inhibition was -17.2%.

For the molecule `CNC[C@H](CC1CCCCC1)NC[C@H](NCCC1CCCC1)[C@H](C)O`, the inhibition is -4.64%.

Consider `CCCCNC(=O)N1CCN(S(C)(=O)=O)CC1`, for which the inhibition is -13.6%.

`CC(C)=NN1C(=O)c2ccccc2NC1(C)C`: the inhibition is -15.2%.

In the case of `CC(C)C(=O)Nc1oc(-c2ccccc2)cc1C#N`, the inhibition is 7.27%.

For the molecule `COc1ccc(CCN(C)C(=O)C23CC4CC(CC(Cl)(C4)C2)C3)cc1OC`, the inhibition is 0.828%.

Turning to `NC(=O)c1ccc(NC(=O)COC(=O)c2c3c(nc4ccccc24)/C(=C\c2ccc4c(c2)OCO4)CCC3)cc1`, the inhibition is 12.2%.

Turning to `COc1cc(CNC2CCCCC2)c(Br)cc1OC1CCCC1`, the inhibition was -10.3%.

In the case of `COC(=O)Cc1csc(/N=C/c2c(O)n(-c3cccc(C(F)(F)F)c3)c(=O)c3ccccc23)n1`, the inhibition was -13%.

Regarding `CCn1c2ccccc2c2cc(NC(=O)C/C(C)=N/NC(=O)c3ccccc3N)ccc21`, the inhibition was -14.8%.

Turning to `COc1ccc(S(=O)(=O)NCC2CCCN(C(=O)c3occc3C)C2)cc1` (centres undefined), the inhibition was -11.7%.

As for `C/C(=N\NS(=O)(=O)c1cccc([N+](=O)[O-])c1)c1cc2ccccc2o1`, the inhibition is 12.7%.

Turning to `CC(CNC(=O)Cn1cnc2c(OCc3ccccc3)ncnc21)c1ccccc1` (centres undefined), the inhibition is -13.2%.

As for `COC(=O)c1c(NC(=O)CN2C(=O)NC(CCc3ccccc3)C2=O)sc2c1CCCCC2` (centres undefined), the inhibition was 2.45%.

As for `O=C(O)c1ccc(OCC2CCCO2)cc1` (centres undefined), the inhibition was -9.45%.

For `O=C(CSc1nnc(-c2cccnc2)n1CCc1ccccc1)NCc1ccccc1`, the inhibition was -11.6%.

Consider `C/C(Cc1ccccc1)=N\NC(=O)CNC(=O)c1cccc(Br)c1`, for which the inhibition is 2.03%.

For `CC[C@]12c3[nH]c4ccc(Cl)cc4c3CCN1C(=O)[C@@H](CC(=O)NCCCOC)C[C@@H]2C(=O)N1CCN(C(=O)c2ccco2)CC1`, the inhibition was -13.8%.

For `CC(C)CC(COCc1ccc(Cl)cc1)N1CCN(C(=O)c2ccc(C(F)(F)F)cc2)CCC1=O` (centres undefined), the inhibition is -5.2%.

These data come from PubChem BioAssay AID488965 (Broad Institute, 2010).
